Screening data (PubChem BioAssay)
CF NFkB block: cystic fibrosis NF-kB activation inhibition; KKLEB NF-kB-GFP reporter, PAF-induced, GFP fluorescence overnight; inhibition, % at 5 µM; 0.86% of 360,000 active;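 active = at least 50% inhibition at 5 µM, scaled per plate between neutral and stimulator controls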;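 also: PAF is a Pseudomonas aeruginosa culture filtrate used as stimulus; plate controls were PAF-stimulated DMSO wells for no effect and unstimulated DMSO wells for full effect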
Peg3 prom inh: inhibitors of Peg3 promoter. HeLa PEG-Prom luciferase reporter, luminescence, overnight. inhibition, % at 20 µM. 1.7% of 360,000 active;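 active = inhibition of at least 50% at 20 µM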
HIF-2a inh: HIF-2a inhibition | 786-0 RCC cells HIF-2a reporter, luciferase luminescence, overnight | inhibition, % at 18.8 µM | 0.72% of 360,000 active | AID 624352;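 active = inhibition of the luminescence signal of 40% or more relative to plate controls, in a single-dose primary screen at 18.75 µM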
TROY signal inh: blocks TROY-dependent signaling in reporter cells | Q293 LMP1-TROYcd NF-kB luciferase reporter, 4 h | AID 1347056 | 0.98% of 360,000 active | inhibition, % at 10 µM;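 active = compounds whose plate-normalised and pattern-corrected inhibition of the luciferase reporter signal at the single screening dose is 50% or more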
KKLEB cytotox: CF airway cell cytotoxicity counter-screen | KKLEB CF airway cells viability, ATPlite luminescence, overnight; hits give low values; cells stimulated with P. aeruginosa culture filtrate | activity change (cytotoxicity), % at 5 µM | 0.36% of 360,000 active | AID 602141;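 active = corrected activity change at or below -50% at 5 µM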
TWEAK Fn14 block: inhibitors of TWEAK-Fn14 interaction signaling; inhibition, % at 10 µM; 2% of 360,000 active; TWEAK-stimulated Fn14 reporter cells, luciferase luminescence, 8 h; in the data active = inhibition above about 50%
Active calls of the source: *. Shown are actives, neighbours in structure and some others; about 4% of the full set was active somewhere.

Results for Cc1ccc(/C=C2/C(=O)ON=C2c2ccccc2)o1 ?
CF NFkB block: 11; Peg3 prom inh: 50*; HIF-2a inh: 68*; TROY signal inh: -8; KKLEB cytotox: -2; TWEAK Fn14 block: 15

How did CNc1cncc(-c2ccccc2CO)n1 do in these assays?
CF NFkB block: 12; Peg3 prom inh: -14; HIF-2a inh: 8; TROY signal inh: 2; KKLEB cytotox: 4; TWEAK Fn14 block: -1

Results for Cc1cc(/C=C2\SC(=O)N(C)C2=O)c(C)n1-c1ccc(O)cc1 ?
CF NFkB block: -17; Peg3 prom inh: -101; HIF-2a inh: -88; TROY signal inh: 18; KKLEB cytotox: 4; TWEAK Fn14 block: 87*

Results for Cc1cc(C(=O)Nc2ccccc2N2CCOCC2)ccc1[N+](=O)[O-] ?
CF NFkB block: -4; Peg3 prom inh: 13; HIF-2a inh: 16; TROY signal inh: 0; KKLEB cytotox: 16; TWEAK Fn14 block: -17

Results for COc1ccc(N=C(C)C2=C(O)c3ccccc3C2=O)cc1 ?
CF NFkB block: 1; Peg3 prom inh: -105; HIF-2a inh: -105; TROY signal inh: -12; KKLEB cytotox: -24; TWEAK Fn14 block: 63*

What do the screens show for `Nc1cccc(-c2c[nH]c3ncc(-c4cccnc4)cc23)c1`?
CF NFkB block: 80*; Peg3 prom inh: 5; HIF-2a inh: -8; TROY signal inh: 23; KKLEB cytotox: -6; TWEAK Fn14 block: 41

Results for Cc1ccc(-c2ccc(/C=C3\C(=O)ON=C3c3ccccc3)o2)c([N+](=O)[O-])c1 ?
CF NFkB block: 52*; Peg3 prom inh: 97*; HIF-2a inh: 95*; TROY signal inh: -14; KKLEB cytotox: 1; TWEAK Fn14 block: 27

Results for c1ccc(OCCNc2ccn3nc(-c4ccc(OCCN5CCOCC5)cc4)cc3n2)cc1 ?
CF NFkB block: 22; Peg3 prom inh: 46; HIF-2a inh: -22; TROY signal inh: 17; KKLEB cytotox: -12; TWEAK Fn14 block: 54*

Results for Cc1ccc(NC(=O)C2COc3ccccc3O2)cc1 (configuration not stated) ?
CF NFkB block: -12; Peg3 prom inh: -240; HIF-2a inh: -277; TROY signal inh: -45; KKLEB cytotox: 16; TWEAK Fn14 block: 51*

What do the screens show for `COc1ccc(/C=C/C(=O)N(CCC(N)=O)c2ccccc2)cc1S(=O)(=O)N1CCOCC1`?
CF NFkB block: 2; Peg3 prom inh: -1; HIF-2a inh: 5; TROY signal inh: -4; KKLEB cytotox: 9; TWEAK Fn14 block: 7

Results for CSc1nc(-c2ccc(C)cc2)nc(C(Cl)Cl)n1 ?
CF NFkB block: 6; Peg3 prom inh: 102*; HIF-2a inh: 2; TROY signal inh: 1; KKLEB cytotox: -19; TWEAK Fn14 block: 6

What do the screens show for `CCC(CO)Oc1cc(NCc2ccccc2)c2ncn(C(C)C)c2c1` (configuration not stated)?
CF NFkB block: 8; Peg3 prom inh: 15; HIF-2a inh: 5; TROY signal inh: -32; KKLEB cytotox: -4; TWEAK Fn14 block: -3

How did C/C=C(\NC(C)=O)c1ccccc1 do in these assays?
CF NFkB block: 12; Peg3 prom inh: 1; HIF-2a inh: 3; TROY signal inh: -7; KKLEB cytotox: 11; TWEAK Fn14 block: 4

What do the screens show for `Oc1cccc(-c2nc3c4c(ncn3n2)-c2ccccc2CC42CCCC2)c1`?
CF NFkB block: 14; Peg3 prom inh: 54*; HIF-2a inh: 26; TROY signal inh: 41; KKLEB cytotox: -7; TWEAK Fn14 block: 71*

What do the screens show for `CN(C)S(=O)(=O)c1ccc(C(=O)Nc2nnc(SCC(=O)NCC3CCCO3)s2)cc1` (configuration not stated)?
CF NFkB block: -21; Peg3 prom inh: -3; HIF-2a inh: -24; TROY signal inh: -26; KKLEB cytotox: 5; TWEAK Fn14 block: -1

What do the screens show for `c1csc(CNc2ncnc3ccc(-c4ccc5c(c4)OCCO5)cc23)c1`?
CF NFkB block: 7; Peg3 prom inh: 39; HIF-2a inh: 12; TROY signal inh: 20; KKLEB cytotox: -19; TWEAK Fn14 block: -1

How did N=c1c(C(=O)NC2CCCCC2)cc2c(=O)n3ccccc3nc2n1Cc1ccco1 do in these assays?
CF NFkB block: 8; Peg3 prom inh: 0; HIF-2a inh: 19; TROY signal inh: 19; KKLEB cytotox: -8; TWEAK Fn14 block: 85*

What do the screens show for `Cc1cccc(CNC(=O)C2CCC(=O)N(CCCc3ccccc3)C2)c1` (configuration not stated)?
CF NFkB block: -7; Peg3 prom inh: 10; HIF-2a inh: 2; TROY signal inh: 2; KKLEB cytotox: -1; TWEAK Fn14 block: 4

How did CCCc1cc(C(=O)Nc2nccs2)cs1 do in these assays?
CF NFkB block: -5; Peg3 prom inh: -238; HIF-2a inh: -137; TROY signal inh: -70; KKLEB cytotox: -12; TWEAK Fn14 block: 24

How did OC(c1ccc2ccccc2c1)c1ncc(-c2ccc(C(F)(F)F)cc2)[nH]1 (configuration not stated) do in these assays?
CF NFkB block: 2; Peg3 prom inh: 42; HIF-2a inh: 26; TROY signal inh: 27; KKLEB cytotox: 7; TWEAK Fn14 block: -36

How did Cc1ccc(NCc2nnc(SCC(=O)c3ccc4c(c3)OCCO4)o2)c(C)c1 do in these assays?
CF NFkB block: 32; Peg3 prom inh: 4; HIF-2a inh: 12; TROY signal inh: 77*; KKLEB cytotox: -23; TWEAK Fn14 block: 31

Results for O=C1C(N2CCOCC2)=C(n2nnc3ccccc32)C(=O)c2ccccc21 ?
CF NFkB block: 86*; Peg3 prom inh: 98*; HIF-2a inh: 27; TROY signal inh: 14; KKLEB cytotox: -22; TWEAK Fn14 block: 45

Results for COC(=O)Cc1[nH]n(-c2nc3ccccc3s2)c(=O)c1C(C)=O ?
CF NFkB block: 0; Peg3 prom inh: -7; HIF-2a inh: -49; TROY signal inh: 21; KKLEB cytotox: 0; TWEAK Fn14 block: 38

Results for CC(C)(C)c1ccc(C(=O)NCCc2ccccc2)cc1 ?
CF NFkB block: 1; Peg3 prom inh: -69; HIF-2a inh: -56; TROY signal inh: 43; KKLEB cytotox: -19; TWEAK Fn14 block: 59*

What do the screens show for `CCN1CCCC1CNC(=O)C1c2ccccc2C(=O)N(CCOC)C1c1ccc(F)cc1` (configuration not stated)?
CF NFkB block: 6; Peg3 prom inh: -1; HIF-2a inh: 16; TROY signal inh: -1; KKLEB cytotox: 8; TWEAK Fn14 block: -1

Results for CCOc1ccccc1NC(=O)c1ccccc1N(C)S(=O)(=O)c1ccc(C)cc1 ?
CF NFkB block: 2; Peg3 prom inh: -92; HIF-2a inh: 14; TROY signal inh: 8; KKLEB cytotox: 3; TWEAK Fn14 block: -1

How did CC(C)CNc1ncnc2c1ncn2[C@H]1CN(Cc2ccc(-c3ccccc3)cc2)C[C@@H](CO)O1 do in these assays?
CF NFkB block: -3; Peg3 prom inh: -2; HIF-2a inh: -18; TROY signal inh: 28; KKLEB cytotox: 0; TWEAK Fn14 block: 51*
